Screening results deposited in PubChem by The Scripps Research Institute Molecular Screening Center.
Shown are actives, neighbours in structure and some others; about 4.6% of the full set was active somewhere.
ssDAF12 agonist: activates DAF-12 receptor from parasite S. stercoralis. HEK293 ssDAF-12/GRIP1 lit1-tk-luc reporter, luminescence; % of 3 µM dafachronic acid response. activation, % at 6.8 µM. 370,000 compounds, 1% hits. AID 652126;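 active = activation above the mean over all tested compounds plus 3 SD, cut at about 0.9% in these data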;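 note: 0% = DMSO-only wells and 100% = 3 µM delta7-dafachronic acid wells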
DAX1 inh-1: inhibits human nuclear receptor DAX1; 340,000 compounds, 0.99% hits; AID 504766; inhibition, % at 6.75 µM; P51843; HEK293 Gal4-DAX1 luciferase reporter, luminescence;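 active = inhibition above the mean over all tested compounds plus 3 SD, cut at about 4.2% in these data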;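 note: 0% = DAX1-transfected cells with DMSO and 100% = empty-vector control cells with DMSO; inhibition shows as a rise in luminescence from relieved DAX1 repression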
DAX1 inh-2: inhibitors of DAX1 repression of SF-1 activated StAR promoter; HEK293T StAR-luciferase reporter, SF-1/DAX-1 repression relief; inhibition, % at 6.8 µM; 370,000 compounds, 1.1% hits; AID 652010;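 active = inhibition above the mean over all tested compounds plus 3 SD, cut at about 3.6% in these data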;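 note: 0% = DAX-1 cells with DMSO and 100% = cells lacking DAX-1 with DMSO; higher inhibition means more luminescence from relief of DAX-1 repression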
hcDAF12 agonist: activates DAF-12 receptor from parasite H. contortus; activation, % at 6.8 µM; 370,000 compounds, 1.4% hits; AID 652067; HEK293 hcDAF-12 lit1-tk-luc reporter, luminescence; 0% DMSO, 100% Δ7-dafachronic acid;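 active = activation above the mean of all tested compounds plus 3 SD, cut at about 5.5% in these data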;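 note: 100% = response to 3 µM Δ7-dafachronic acid high control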
Wee1 degr inh: inhibitors of human Wee1 degradation; HeLa Luc-Wee1K328M stability, luciferase luminescence; 100% = proteasome inhibitor MG132 effect; P30291; reporter increase, % at 5 µM; 220,000 compounds, 1.2% hits;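 active = activation above the mean of all tested compounds plus 3 SD, set per screening run, cut at about 8.8% in these data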;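 note: cells exposed to compound for 20 h before luminescence read; 0% = DMSO alone and 100% = MG132 at 30 µM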
Target sequence (P30291 whole entry K328M): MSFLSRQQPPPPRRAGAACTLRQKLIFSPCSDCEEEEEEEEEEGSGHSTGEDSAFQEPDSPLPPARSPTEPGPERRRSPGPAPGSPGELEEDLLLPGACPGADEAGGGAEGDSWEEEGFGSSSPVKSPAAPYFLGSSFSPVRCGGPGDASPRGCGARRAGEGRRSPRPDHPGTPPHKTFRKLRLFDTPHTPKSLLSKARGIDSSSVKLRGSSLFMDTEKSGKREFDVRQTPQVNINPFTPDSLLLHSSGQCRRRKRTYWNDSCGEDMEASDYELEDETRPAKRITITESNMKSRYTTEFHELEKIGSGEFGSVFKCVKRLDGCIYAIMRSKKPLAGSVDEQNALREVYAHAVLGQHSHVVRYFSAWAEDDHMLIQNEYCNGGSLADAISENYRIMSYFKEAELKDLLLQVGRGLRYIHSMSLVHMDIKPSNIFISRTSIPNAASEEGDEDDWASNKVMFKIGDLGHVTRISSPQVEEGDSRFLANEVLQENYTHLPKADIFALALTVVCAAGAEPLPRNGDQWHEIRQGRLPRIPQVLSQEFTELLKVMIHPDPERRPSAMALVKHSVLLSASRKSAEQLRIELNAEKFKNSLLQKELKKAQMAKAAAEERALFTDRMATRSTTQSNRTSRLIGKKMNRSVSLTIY
hgDAF-12 ag: agonists of H. glycines DAF-12 nuclear receptor | HEK293 GAL4-hgDAF12 UAS-luciferase reporter, agonist luminescence; normalized to butyrate control | activation, % at 6.8 µM | 370,000 compounds, 1.8% hits | AID 687014;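 active = activation above a cutoff set at the mean of all screened compounds plus 3 SD, cut at about 10% in these data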;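 note: 0% = DMSO wells and 100% = sodium butyrate wells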
* marks the source's active call; other numbers are inactive results; . = no result given.

SMILES	ssDAF12 agonist	DAX1 inh-1	DAX1 inh-2	hcDAF12 agonist	Wee1 degr inh	hgDAF-12 ag
CN(C)c1ccc(-c2ccc3c(=O)c4ccccc4n(C)c3c2)cn1	0	0	1	2	.	10
CN=c1scc(C)n1/N=C/c1ccc2c(c1)OCO2	0	-1	5.6*	9.6*	2	11*
O=C(CN1CCN(Cc2ccccc2Cl)C1=O)NCc1cccnc1	-2	6.0*	-1	-1	-3	1
COCCn1c(C)cc(/C=C(\C#N)C(=O)OCC(=O)N(C)c2c(N)n(Cc3ccccc3)c(=O)[nH]c2=O)c1C	-1	0	1	-1	.	2
COc1ccc(CN2C[C@]3(C=C4CCCCC4n4c(=O)n(-c5ccccc5)c(=O)n43)N=C2NC(=O)c2ccccc2)c(OC)c1 (some centres undefined)	-1	.	-1	-1	.	-6
CC(C)(C)c1ccc(OCCC(=O)Nc2ccc(N3CCOCC3)cc2N2CCOCC2)cc1	0	-2	4.0*	0	.	1
Cc1ccccc1OCCCCc1c(C)n[nH]c1C	-2	0	-2	-3	10*	-4
Cc1cccc(NC(=O)COC(=O)CN2C(=O)c3ccccc3C2=O)c1C	-1	1	0	-2	.	0
COc1ccc(-c2nnc(N(C)C(=O)C3CCOC3)s2)cc1 (centres undefined)	-1	1	0	0	0	6
FC(F)Oc1ccccc1/C=N/n1cnc2ccccc21	-1	0	0	3	5	11*
O=C(NCc1cc(Cl)cc(Cl)c1)c1csc([C@@H]2O[C@H](CO)[C@H](O)[C@H](O)[C@H]2O)n1	-1	.	0	-1	.	-2
Cc1noc(C)c1NC(=O)N(C)C[C@@H]1OCc2cn(nn2)CCCC(=O)N([C@H](C)CO)C[C@H]1C	-1	0	0	0	.	2
O=[N+]([O-])c1cccc(S(=O)(=O)Nc2cccc(-c3ccc(N4CCOCC4)nn3)c2)c1	0	-1	4.4*	0	.	3
CC(C)CSc1ncccc1-c1nc2ccccc2[nH]1	-1	.	-1	-2	.	-1
CSCCC(c1nc2ccccc2[nH]1)n1c(/C=C/c2ccc(Cl)cc2)nc2ccccc21 (centres undefined)	-1	.	-1	-3	.	-2
COc1ccc(-c2csc(NC(=O)CN3C(=O)CCC3=O)n2)cc1OC	-1	-1	0	-1	11*	0
O=C1CC(C(=O)Nc2ccc(F)c(Cl)c2)N=C(N2CCCCC2)N1 (centres undefined)	-2	-1	0	-1	4	1
O=C1CC(c2ccccc2)=NN1c1nc(-c2ccccc2)cs1	0	-1	0	4	11*	4
O=C(O)C(Cc1ccccc1)N1C(=O)c2cccc3cccc(c23)C1=O (centres undefined)	1.7*	-1	0	4	5	1
O=C1CCc2cc(S(=O)(=O)N3CCC(C(=O)NCCC4=CCCCC4)CC3)ccc2N1	-1	6.2*	0	1	-1	1
Cc1cc(C(=O)O/N=C(\N)c2ccncc2)ccc1[N+](=O)[O-]	-1	4.4*	1	-1	5	5
Oc1ccc(-c2cn3ccccc3n2)cc1O	0	1	2	6.1*	.	8
COc1ncccc1-c1nnn(-c2ccc(F)cc2)n1	0	3	1	2	2	6
COCCCNC(=O)c1c(N)n(-c2ccc3c(c2)OCO3)c2nc3ccccc3nc12	-1	-1	-1	-2	-1	-2
O=C(Nc1ccc(Cl)c(Cl)c1)Nc1ccccc1O	0	2	1	5	-2	10
SMILES	ssDAF12 agonist	DAX1 inh-1	DAX1 inh-2	hcDAF12 agonist	Wee1 degr inh	hgDAF-12 ag
COC(=O)c1ccc(NC(=O)C2CCN(S(C)(=O)=O)CC2)cc1	-1	1	0	1	11*	4
CCC1(C)NC(C(=O)O)Cc2c1[nH]c1ccccc21 (centres undefined)	1.7*	-1	0	4	.	2
O=C(Cc1ccccc1)NNc1ccc2ccccc2c1	0	3	2	5.9*	0	1
Cc1cccc(NC(=O)CN(C)C(=O)C2CCCC2)c1C	0	0	-1	-1	.	-4
Cc1ccc(NC(=O)/C=C/C(=O)O)c([N+](=O)[O-])c1	-1	2	0	2	2	0
CCOC(=O)c1c(N/N=C/c2cccnc2)n[nH]c1C	-1	5.3*	0	0	5	3
CCOc1cccc(-c2cc(C(=O)NN)[nH]n2)c1	-2	2	0	1	1	11*
O=C(Nc1ccccc1)Nc1cccc(NC(=O)Nc2ccccc2)c1F	-1	0	0	0	.	2
COC(=O)[C@@]12C[C@@H](CC(=O)NCCCN3CCCC3=O)C(=O)N(CCc3ccc(OC)c(OC)c3)C1=CCC(C)(C)C2	-1	.	3.8*	1	.	-4
Clc1ccc(-c2nc3ccccc3nc2-c2ccccc2)cc1	-1	0	0	6.1*	4	-4
COc1ccccc1C(=O)NC(=O)COC(=O)CNC(=O)c1ccc(Cl)cc1Cl	0	-1	2	0	.	1
S=C1SCCCN1Cc1ccc(Cl)cc1	-2	0	-2	1	.	-2
C/C(=N\OC(=O)Nc1ccccc1)c1ccc(C)cc1	-1	5.9*	1	1	.	4
CCc1nc2ccc(C(=O)NCc3ccc(OC)cc3)cn2c1N(CCC(C)C)CCN(C)C	1.2*	.	1	2	.	1
CCn1c(COc2ccccc2OC)nnc1SCC(=O)NC1CCCC1	-1	1	0	-2	.	-1
Cc1c(O)ccc(-c2n[nH]c(C(=O)O)c2-c2nc3ccccc3s2)c1O	0	0	0	3	10*	0
COc1cc(/C=N/Nc2nc(C)cc(C)n2)ccc1OC(=O)c1ccco1	-1	-1	0	0	2	0
CCOc1cnc(-c2ccccc2F)o1	-1	2	0	1	6	-2
CCOc1ccc(N(CC(=O)NCCSCc2ccccc2Cl)S(C)(=O)=O)cc1	-2	-2	0	-2	.	1
COn1c(-c2ccc(Cl)cc2)nc2ccc(Cl)cc21	-1	2	0	2	-1	9
O=C(C1CCC(CNc2c(N3CCCCC3)c(=O)c2=O)CC1)N1CCN(C2CCCCC2)CC1 (centres undefined)	-2	4.4*	1	-1	1	-1
COc1ccc(OCc2cc(C(=O)N3CCCCCC3)no2)c(Cl)c1	0	1	4.1*	-1	.	9
CCOc1ccc(NC(=O)Nc2ccc3c(c2)nc(C)n3C)cc1	-1	-1	-1	-2	-1	4
